Measurements as given in PubChem BioAssay (NCATS).
Inconclusive results are not listed. The source made the active and inactive calls. Unless noted, calls come from the whole dose curve.

Columns and labels:
[1] = target: Bile acid receptor (Homo sapiens) (UniProt Q96RI1); assay: qHTS assay for small molecule agonists of farnesoid X receptor signaling (AID 588527); conditions: HEK293T FXR-UAS-bla, beta-lactamase ratio, 16 h; activation: stronger effect = higher value;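 note: series mostly up to about 77 µM; 0% = vehicle basal and 100% = reference agonist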
How it was run: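 Agonist-mode beta-lactamase reporter in GeneBLAzer FXR-UAS-bla HEK293T cells, titration up to 92 uM, 16 h exposure at 37 C, CCF4 fluorescence. Response scaled to DMSO (0%) and 100 uM chenodeoxycholic acid (100%), then Hill-fitted for EC50 and efficacy.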

[2] = target: Glucocorticoid receptor (Homo sapiens) (UniProt P04150); assay: qHTS assay for small molecule agonists of glucocorticoid receptor signaling (AID 588532; active = well fitted curve in the direction sought with a large enough effect in the signal ratio, with a control signal flat; the % refers to the signal ratio;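 note: 100% = dexamethasone at 0.1 µM and 0% = DMSO only wells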); conditions: HeLa MMTV-bla, beta-lactamase ratio, agonist, 18 h; activation: stronger effect = higher value, percent of dexamethasone control, DMSO zero
How it was run: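 MMTV-bla HeLa beta-lactamase reporter cells in 1% charcoal/dextran FBS medium, compounds up to 92 uM for 18 h at 37 C, CCF4 readout; normalized to 0.1 uM dexamethasone (100%), EC50 and efficacy from Hill fits.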

[3] = target: Glucocorticoid receptor (Homo sapiens) (UniProt P04150); assay: qHTS assay for small molecule antagonists of glucocorticoid receptor signaling (AID 588533; active = well fitted inhibition curve with a large enough effect in the signal ratio, with a control signal flat, not every such curve was filed as active; the % refers to the signal ratio; note: % is set by controls: 0 for no effect and ±100 for the full control effect)
How it was run: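 Antagonist-mode qHTS: compound titrations added to GRE-bla HeLa cells, then dexamethasone 2 nM final; 18 h, 37 C. CCF4 FRET fluorescence normalized to dexamethasone and DMSO; IC50 from Hill fit.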

[4] = target: Peroxisome proliferator-activated receptor delta (Homo sapiens) (UniProt Q03181); assay: qHTS assay for small molecule agonists of peroxisome proliferator-activated receptor delta signaling (AID 588534);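 note: 0% = DMSO basal wells and 100% = positive control agonist at 10 µM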
How it was run: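 Cells carrying a PPAR-delta beta-lactamase reporter were treated with compounds for 18 h at 37 °C in agonist mode. CCF4 fluorescence was read after 2 h; EC50 and efficacy from Hill fits.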

[5] = qHTS assay for small molecule antagonists of peroxisome proliferator-activated receptor delta signaling (AID 588535; active = well fitted inhibition curve with a large enough effect in the signal ratio, with a control signal flat, not every such curve was filed as active; the % refers to the signal ratio;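 for max response: cells co-treated with a PPAR-delta agonist as stimulator during compound exposure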); conditions: HEK293T PPARd-UAS-bla, beta-lactamase FRET ratio, 18 h; 460 nm channel
How it was run: (§1)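 Antagonist-mode beta-lactamase reporter (GeneBLAzer PPAR-delta-UAS-bla) in HEK293T cells, 2% charcoal/dextran FBS, 4000 cells/well. Compound titrations, 18 h at 37 C; CCF4 ratio read, IC50 and efficacy from Hill fits.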

[6] = target: Peroxisome proliferator-activated receptor delta (Homo sapiens) (UniProt Q03181); assay: as above
How it was run: as §1

[7] = target: Peroxisome proliferator-activated receptor gamma (Homo sapiens) (UniProt P37231); assay: qHTS assay for small molecule agonists of peroxisome proliferator-activated receptor gamma signaling (AID 588536; active = well fitted curve in the direction sought with a large enough effect in the signal ratio, with a control signal flat, not every such curve was filed as active; the % refers to the signal ratio;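 note: 0% = DMSO basal wells and 100% = rosiglitazone at 2 µM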)
How it was run: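 Ratiometric blue/green fluorescence (405 nm excitation; 460 and 530 nm emission) from CCF4-loaded HEK293 reporter cells serves as signal. Exposure to test compounds lasts 16 h at 37 C in medium containing 1% charcoal/dextran-treated serum.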

[8] = target: Peroxisome proliferator-activated receptor gamma (Homo sapiens) (UniProt P37231); assay: qHTS assay for small molecule antagonists of peroxisome proliferator-activated receptor gamma signaling (AID 588537; active = well fitted inhibition curve with a large enough effect in the signal ratio, with a control signal flat, not every such curve was filed as active; the % refers to the signal ratio;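 note: reporter cells co-stimulated with 50 nM rosiglitazone agonist during compound treatment; % of control where 0% means no effect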)
How it was run: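 PPARγ-UAS-bla HEK293 cells (3000/well) in 1% charcoal/dextran-stripped FBS are treated with compound, then stimulated with 50 nM rosiglitazone for 16 h at 37 °C. Read-out is CCF4 β-lactamase fluorescence after 2 h at RT. IC50 comes from Hill fits normalised to rosiglitazone and DMSO.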

[9] = target: Vitamin D3 receptor (Homo sapiens) (UniProt P11473); assay: qHTS assay for small molecule antagonists of vitamin D receptor signaling (AID 588541);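 note: receptor activated by calcitriol during compound treatment; series mostly up to about 77 µM; % is set by controls: 0 for no effect and ±100 for the full control effect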
How it was run: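 VDR-UAS-bla HEK293T cells in 2% charcoal-stripped FBS were stimulated with 1-alpha,25-dihydroxyvitamin D3 (3 nM final) plus compound for 16 h at 37 C. The beta-lactamase CCF4 readout was normalized to 50 nM agonist and DMSO, and Hill fits gave IC50.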

[10] = target: Vitamin D3 receptor (Homo sapiens) (UniProt P11473); assay: qHTS assay for small molecule agonists of vitamin D receptor signaling (AID 588543);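 note: 0% = DMSO basal and 100% = reference agonist control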
How it was run: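 β-lactamase reporter, VDR-UAS-bla HEK293T, agonist mode. Cells plated 5 h at 37 °C, compound titration 16 h at 37 °C, CCF4 dye 2 h RT, ratio 460/530 nm. Hill fit → EC50, efficacy vs 50 nM 1α,25-(OH)2D3.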

[11] = qHTS assay for small molecule agonists of retinoid X receptor alpha signaling (AID 588544); conditions: HEK293T RXRa-UAS-bla, beta-lactamase reporter, 18 h; 530 nm emission;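 for activation: 0% = DMSO basal wells and 100% = reference agonist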
[12] = target: Retinoic acid receptor RXR-alpha (Homo sapiens) (UniProt P19793); assay: as above
[13] = qHTS assay for small molecule antagonists of retinoid X receptor alpha signaling (AID 588546; active = well fitted inhibition curve with a large enough effect in the signal ratio, with a control signal flat, not every such curve was filed as active; the % refers to the signal ratio; note: potency is the fitted concentration of half-maximal effect); conditions: HEK293T RXRa-UAS-bla, beta-lactamase ratio, antagonist mode; measured here: W530 green channel, cytotoxicity proxy
How it was run: (§2)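 Beta-lactamase reporter inhibition, read as CCF4 fluorescence ratio (ex 405, em 460/530 nm) after 2 h at RT. HEK293T UAS-bla cells, 2500/well, were stimulated with 9-cis-RA at 500 or 100 nM final alongside test compound for 18 h at 37 C.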

[14] = target: Retinoic acid receptor RXR-alpha (Homo sapiens) (UniProt P19793); assay: as above; conditions: HEK293T RXRa-UAS-bla, beta-lactamase ratio, antagonist mode
How it was run: as §2

[15] = target: Thyroid hormone receptor beta (Homo sapiens) (UniProt P10828); assay: qHTS assay for small molecule antagonists of thyroid hormone receptor beta signaling (AID 588547; active = well fitted inhibition curve with a large enough effect in the signal ratio, with a control signal flat, not every such curve was filed as active; the % refers to the signal ratio;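 note: cells stimulated with 0.4 nM T3 agonist during compound exposure; series mostly up to about 77 µM; % is set by controls: 0 for no effect and ±100 for the full control effect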); conditions: TR-UAS-bla HEK293, beta-lactamase ratio, antagonist mode, 18 h
How it was run: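 TR-UAS-bla GripTite HEK293 cells in 2% charcoal/dextran FBS medium; compounds 0.59 nM to 92 uM with T3 at 0.4nM final, 18 h at 37 C. Beta-lactamase read by CCF4 fluorescence (460/530 nm); Hill fits gave IC50 and efficacy.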

[16] = qHTS assay for small molecule agonists of the antioxidant response element (ARE) signaling pathway (AID 651741; active = well fitted activation curve with a large enough effect in the signal ratio; the % refers to the signal ratio; note: potency is the fitted concentration of half-maximal effect; for activation: % of control where 0% means no effect)
How it was run: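 CellSensor ARE-bla HepG2 cells (2,000/well) carrying ARE-driven beta-lactamase, exposed 16 h at 37 C. LiveBLAzer B/G FRET substrate added for 2 h at room temperature; fluorescence intensity read.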

[17] = qHTS assay for small molecule activators of the p53 signaling pathway (AID 651743; active = well fitted activation curve with a large enough effect in the signal ratio, not every such curve was filed as active; the % refers to the signal ratio; note: series mostly up to about 92 µM; % of control where 0% means no effect); conditions: HCT-116 p53RE-bla, beta-lactamase FRET ratio, 16 h; activation: stronger effect = higher value
How it was run: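 p53RE-bla HCT-116 cells carrying a beta-lactamase reporter under p53 response elements were exposed to compounds for 16 hours at 37 C. Reporter activity read as fluorescence after 2 hours at room temperature with LiveBLAzer B/G FRET substrate.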

[18] = qHTS assay for small molecule activators of the nuclear factor-kappa B (NF-kB) signaling pathway (AID 651749; active = well fitted activation curve with a large enough effect in the signal ratio; the % refers to the signal ratio; note: series mostly up to about 77 µM; % of control where 0% means no effect); conditions: NF-kB-bla ME-180 cells, beta-lactamase FRET ratio, 16 h; activation: stronger effect = higher value
How it was run: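 NF-kB-bla ME-180 cells carrying a beta-lactamase reporter under an NF-kB response element, 2,000 cells/well, exposed to compound for 16 hr at 37C; FRET-based beta-lactamase fluorescence read-out of pathway activation.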

[19] = qHTS assay for environmental chemicals that activate the Aryl hydrocarbon Receptor (AhR) signaling pathway (AID 651777; active = well fitted curve in the direction sought with a large enough effect; an effect the other way counts as inactive or inconclusive; note: % of control where 0% means no effect; nearly all actives have a fitted effect of over 15% in size); conditions: 1A2-DRE human hepatoma cells, luciferase, 24 h; activation: stronger effect = higher value
How it was run: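 Luminescence (One-Glo, 30 min, room temperature) reports AhR-driven luciferase in stably transfected human hepatoma cells bearing DRE and CYP1A2 promoter. Cells (1,200/well) were treated with compound for 24 hr at 37 C in qHTS format.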

[20] = target: Peroxisome proliferator-activated receptor alpha (Homo sapiens) (UniProt Q07869); assay: qHTS assay for small molecule agonists of the peroxisome proliferator-activated receptor alpha (PPARalpha) signaling pathway (AID 651778; active = well fitted curve in the direction sought with a large enough effect; an effect the other way counts as inactive or inconclusive; note: % of control where 0% means no effect); conditions: PathHunter PPARalpha complementation, chemiluminescence, 6 h; max response: stronger effect = higher value
How it was run: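 Enzyme-fragment complementation assay in which ligand-bound PPARalpha translocates and forms an active enzyme that generates chemiluminescence. Cells were plated overnight, exposed to compound for 6 hr at 37 C, and then given detection reagent for 60 min at room temperature.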

[21] = qHTS assay for small molecule agonists of the antioxidant response element (ARE) signaling pathway measured by Nrf2-dependant transcriptional activity (AID 720636; active = well fitted curve in the direction sought with a large enough effect in the repeat runs; an effect the other way counts as inactive or inconclusive; note: potency is the fitted concentration of half-maximal effect; for activation: % of control where 0% means no effect)
How it was run: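 Nrf2-dependent transcription read as ONE-Glo luciferase signal from ARE-luc HepG2 reporter cells after 16 hr compound treatment at 37 C, 5% CO2, in assay medium with 1% dialyzed FBS.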

[22] = qHTS assay for small molecule agonists of the antioxidant response element (ARE) signaling pathway measured by Nrf2-dependant transcriptional activity - cell viability counter screen (AID 720653; active = well fitted curve in the direction sought with a large enough effect in the repeat runs; an effect the other way counts as inactive or inconclusive; note: % is set by controls: 0 for no effect and ±100 for the full control effect); conditions: ARE-bla HepG2 viability, CellTiter-Glo ATP luminescence, 16 h; max response: stronger effect = lower value
How it was run: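 ARE-bla HepG2 cells treated with compounds for 16 h at 37C; this counter screen measures viability as intracellular ATP by CellTiter-Glo luminescence after 30 min at room temperature.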

[23] = qHTS assay for cell viability of HEK293 cells (AID 743288; active = well fitted curve in the direction sought with a large enough effect; an effect the other way counts as inactive or inconclusive; note: % is set by controls: 0 for no effect and ±100 for the full control effect; nearly all actives have a fitted effect of over 50% in size); conditions: ATP luminescence (CellTiter-Glo), 18 h; max response: stronger effect = lower value
How it was run: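 Environmental chemicals tested in qHTS format against parental HEK293 cells; 18 h treatment, 37 C; read-out ATP luminescence (CellTiter-Glo), 30 min RT development.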

[24] = qHTS assay for cell viability of the p53RE-bla HCT-116 cell line (AID 743292; active = well fitted curve in the direction sought with a large enough effect; an effect the other way counts as inactive or inconclusive; note: % is set by controls: 0 for no effect and ±100 for the full control effect; nearly all actives have a fitted effect of over 55% in size)
How it was run: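 ATP-based luminescent viability (CellTiter-Glo, 30 min RT) after 16 h compound treatment at 37 C of p53RE-bla HCT-116 cells, seeded at 4,000 cells/well and rested 5 h before dosing.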

[25] = target: Nuclear receptor subfamily 1 group I member 2 (Rattus norvegicus) (UniProt Q9R1A7); assay: qHTS assay for small molecule activators of the rat pregnane X receptor (rPXR) signaling pathway (AID 651751; call rule not given here; note: 0% is about no effect); conditions: rPXR reporter cells, luciferase (One-Glo), 24 h
[26] = qHTS assay for small molecule activators of the human pregnane X receptor (PXR) signaling pathway (AID 720659; call rule not given here; note: 0% is about no effect)
[27] = target: Thyroid hormone receptor beta (Homo sapiens) (UniProt P10828); assay: qHTS assay for small molecule agonists of thyroid hormone receptor beta signaling (AID 588545)
How it was run: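 Agonist activity was read as beta-lactamase CCF4 fluorescence (405 ex, 460/530 em), scaled between DMSO (0%) and 10 nM T3 (100%), then Hill-fitted for EC50 and efficacy. HEK 293 TR-UAS-bla cells in 2% charcoal/dextran FBS medium were exposed 18 h at 37 C.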

Glucocorticoid receptor (Homo sapiens), sequence (P04150 whole entry, looked up): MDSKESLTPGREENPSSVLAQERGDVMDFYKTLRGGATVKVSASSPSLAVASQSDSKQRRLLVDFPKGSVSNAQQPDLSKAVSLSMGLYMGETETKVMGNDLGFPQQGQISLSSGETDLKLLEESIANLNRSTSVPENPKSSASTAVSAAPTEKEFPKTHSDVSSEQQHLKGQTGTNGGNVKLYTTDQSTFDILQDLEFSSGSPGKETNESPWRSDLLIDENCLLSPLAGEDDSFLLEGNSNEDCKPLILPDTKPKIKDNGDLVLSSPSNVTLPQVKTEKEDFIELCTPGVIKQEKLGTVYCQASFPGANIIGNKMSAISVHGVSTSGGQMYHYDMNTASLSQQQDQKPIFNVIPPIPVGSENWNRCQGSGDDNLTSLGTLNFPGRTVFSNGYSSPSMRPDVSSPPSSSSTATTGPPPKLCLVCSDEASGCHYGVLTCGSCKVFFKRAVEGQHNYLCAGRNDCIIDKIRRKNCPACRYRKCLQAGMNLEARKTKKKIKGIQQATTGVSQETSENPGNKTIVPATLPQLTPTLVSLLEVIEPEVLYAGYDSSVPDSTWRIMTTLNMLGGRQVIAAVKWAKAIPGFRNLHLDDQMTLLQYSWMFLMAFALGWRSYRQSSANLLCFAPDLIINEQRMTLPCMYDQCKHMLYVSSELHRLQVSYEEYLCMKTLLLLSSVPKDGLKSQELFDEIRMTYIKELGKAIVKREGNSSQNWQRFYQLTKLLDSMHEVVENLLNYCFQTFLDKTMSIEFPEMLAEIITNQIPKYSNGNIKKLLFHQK
Retinoic acid receptor RXR-alpha (Homo sapiens), sequence (P19793 whole entry, looked up): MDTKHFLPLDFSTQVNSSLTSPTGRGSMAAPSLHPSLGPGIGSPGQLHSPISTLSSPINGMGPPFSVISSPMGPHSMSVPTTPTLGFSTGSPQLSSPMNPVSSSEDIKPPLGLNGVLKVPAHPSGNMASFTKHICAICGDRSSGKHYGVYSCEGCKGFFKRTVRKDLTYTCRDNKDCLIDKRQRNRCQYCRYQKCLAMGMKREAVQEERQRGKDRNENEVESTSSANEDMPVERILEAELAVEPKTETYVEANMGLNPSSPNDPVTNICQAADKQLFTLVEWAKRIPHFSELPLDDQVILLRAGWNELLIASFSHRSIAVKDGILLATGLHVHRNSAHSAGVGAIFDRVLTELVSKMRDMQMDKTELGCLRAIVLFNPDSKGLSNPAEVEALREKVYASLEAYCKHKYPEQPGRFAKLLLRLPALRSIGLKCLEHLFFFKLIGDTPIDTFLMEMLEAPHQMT
Bile acid receptor (Homo sapiens), sequence (Q96RI1 whole entry, looked up): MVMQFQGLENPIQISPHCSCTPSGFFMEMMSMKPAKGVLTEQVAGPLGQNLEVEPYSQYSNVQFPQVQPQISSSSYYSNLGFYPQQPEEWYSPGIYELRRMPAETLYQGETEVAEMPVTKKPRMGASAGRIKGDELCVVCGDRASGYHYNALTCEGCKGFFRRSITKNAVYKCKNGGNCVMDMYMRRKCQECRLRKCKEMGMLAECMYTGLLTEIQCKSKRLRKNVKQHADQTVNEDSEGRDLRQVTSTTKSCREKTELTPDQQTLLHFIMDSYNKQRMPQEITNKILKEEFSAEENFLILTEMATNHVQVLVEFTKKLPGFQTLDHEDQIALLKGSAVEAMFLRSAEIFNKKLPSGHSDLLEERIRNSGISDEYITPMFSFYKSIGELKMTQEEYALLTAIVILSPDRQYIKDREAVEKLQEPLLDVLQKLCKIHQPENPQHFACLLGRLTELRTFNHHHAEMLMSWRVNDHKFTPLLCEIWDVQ
Peroxisome proliferator-activated receptor gamma (Homo sapiens), sequence (P37231 whole entry, looked up): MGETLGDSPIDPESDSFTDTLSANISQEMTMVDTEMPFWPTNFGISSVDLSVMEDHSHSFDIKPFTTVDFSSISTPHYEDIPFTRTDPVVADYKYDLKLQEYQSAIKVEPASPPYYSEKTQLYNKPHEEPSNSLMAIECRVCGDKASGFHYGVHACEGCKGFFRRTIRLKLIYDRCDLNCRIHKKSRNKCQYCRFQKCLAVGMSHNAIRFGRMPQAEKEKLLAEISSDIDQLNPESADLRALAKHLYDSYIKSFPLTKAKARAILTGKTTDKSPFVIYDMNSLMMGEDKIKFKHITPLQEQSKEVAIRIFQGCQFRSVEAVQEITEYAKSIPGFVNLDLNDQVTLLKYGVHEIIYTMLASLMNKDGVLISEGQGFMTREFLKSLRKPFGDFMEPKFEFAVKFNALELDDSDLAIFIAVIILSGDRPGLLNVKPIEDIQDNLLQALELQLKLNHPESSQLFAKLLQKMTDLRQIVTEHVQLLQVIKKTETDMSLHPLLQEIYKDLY
Peroxisome proliferator-activated receptor delta (Homo sapiens), sequence (Q03181 whole entry, looked up): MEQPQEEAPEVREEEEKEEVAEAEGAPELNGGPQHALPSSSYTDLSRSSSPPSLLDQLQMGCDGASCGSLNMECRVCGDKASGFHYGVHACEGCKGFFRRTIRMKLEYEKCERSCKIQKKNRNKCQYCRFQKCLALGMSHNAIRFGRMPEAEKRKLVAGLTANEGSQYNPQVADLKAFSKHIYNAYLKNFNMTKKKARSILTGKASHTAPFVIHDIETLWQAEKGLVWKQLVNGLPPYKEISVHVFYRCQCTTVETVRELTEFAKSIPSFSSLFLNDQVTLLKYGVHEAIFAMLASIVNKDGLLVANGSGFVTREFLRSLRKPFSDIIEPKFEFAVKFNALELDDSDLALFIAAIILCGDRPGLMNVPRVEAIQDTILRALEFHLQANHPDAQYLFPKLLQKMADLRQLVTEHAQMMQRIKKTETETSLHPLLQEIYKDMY
Peroxisome proliferator-activated receptor alpha (Homo sapiens), sequence (Q07869 whole entry, looked up, the tested form may be a part): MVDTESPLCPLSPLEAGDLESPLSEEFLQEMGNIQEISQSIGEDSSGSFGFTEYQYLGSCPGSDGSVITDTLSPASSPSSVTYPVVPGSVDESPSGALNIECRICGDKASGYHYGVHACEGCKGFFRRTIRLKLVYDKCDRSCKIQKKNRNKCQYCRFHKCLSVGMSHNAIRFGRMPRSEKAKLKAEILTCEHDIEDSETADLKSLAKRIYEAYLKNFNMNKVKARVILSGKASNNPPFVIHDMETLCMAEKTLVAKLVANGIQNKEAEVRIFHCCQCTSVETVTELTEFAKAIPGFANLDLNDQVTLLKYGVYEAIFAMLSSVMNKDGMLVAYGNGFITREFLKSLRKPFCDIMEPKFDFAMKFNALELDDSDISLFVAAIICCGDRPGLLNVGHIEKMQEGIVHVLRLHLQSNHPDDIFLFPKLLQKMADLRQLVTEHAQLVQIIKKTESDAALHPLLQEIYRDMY
Thyroid hormone receptor beta (Homo sapiens), sequence (P10828 whole entry, looked up): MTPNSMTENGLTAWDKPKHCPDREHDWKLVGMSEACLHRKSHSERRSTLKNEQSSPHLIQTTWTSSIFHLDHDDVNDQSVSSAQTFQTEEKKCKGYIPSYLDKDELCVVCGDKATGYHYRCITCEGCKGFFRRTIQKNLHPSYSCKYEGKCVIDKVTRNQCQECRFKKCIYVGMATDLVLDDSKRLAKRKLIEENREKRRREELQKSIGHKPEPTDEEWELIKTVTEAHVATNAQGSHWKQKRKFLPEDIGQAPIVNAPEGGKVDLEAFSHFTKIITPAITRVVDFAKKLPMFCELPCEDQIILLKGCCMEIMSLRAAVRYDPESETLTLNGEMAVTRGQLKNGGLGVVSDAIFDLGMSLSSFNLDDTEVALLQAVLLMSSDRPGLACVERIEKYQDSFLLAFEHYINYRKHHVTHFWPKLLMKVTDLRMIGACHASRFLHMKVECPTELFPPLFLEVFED
Vitamin D3 receptor (Homo sapiens), sequence (P11473 whole entry, looked up): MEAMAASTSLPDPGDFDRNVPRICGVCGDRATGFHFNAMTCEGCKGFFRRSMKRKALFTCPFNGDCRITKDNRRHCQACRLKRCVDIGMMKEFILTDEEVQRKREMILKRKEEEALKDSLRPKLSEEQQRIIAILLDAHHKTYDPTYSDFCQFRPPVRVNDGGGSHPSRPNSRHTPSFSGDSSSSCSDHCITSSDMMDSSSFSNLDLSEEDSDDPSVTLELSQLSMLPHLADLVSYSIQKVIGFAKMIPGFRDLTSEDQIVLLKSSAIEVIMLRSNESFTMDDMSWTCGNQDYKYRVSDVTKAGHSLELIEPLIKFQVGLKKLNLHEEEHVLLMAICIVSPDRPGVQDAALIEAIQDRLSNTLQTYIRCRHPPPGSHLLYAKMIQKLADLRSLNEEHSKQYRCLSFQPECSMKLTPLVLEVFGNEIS
Nuclear receptor subfamily 1 group I member 2 (Rattus norvegicus), sequence (Q9R1A7 whole entry, looked up): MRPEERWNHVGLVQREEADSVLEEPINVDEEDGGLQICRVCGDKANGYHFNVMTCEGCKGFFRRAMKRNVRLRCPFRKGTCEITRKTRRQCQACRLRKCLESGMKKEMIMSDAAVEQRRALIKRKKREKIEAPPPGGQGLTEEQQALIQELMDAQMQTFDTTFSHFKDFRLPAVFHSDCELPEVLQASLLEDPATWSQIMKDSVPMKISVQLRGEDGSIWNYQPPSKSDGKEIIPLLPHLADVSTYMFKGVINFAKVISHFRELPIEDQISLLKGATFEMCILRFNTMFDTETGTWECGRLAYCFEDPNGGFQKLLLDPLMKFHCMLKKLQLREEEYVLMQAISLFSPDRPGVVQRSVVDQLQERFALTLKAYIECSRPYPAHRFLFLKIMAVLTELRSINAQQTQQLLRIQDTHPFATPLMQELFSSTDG

CCCCCCCCCCCC#N
activation [1]: -2.48% (inactive) | activation [2]: -5.17% (inactive) | Potency [3]: inactive | outcome [4]: inactive | max response [5]: -15.4% | Potency [6]: inactive | Potency [7]: inactive | Potency [8]: inactive | Potency [9]: inactive | outcome [10]: inactive | max response [11]: 7.65% | Potency [12]: inactive | max response [13]: -6.71% | max response [14]: 4.86% (inactive) | activity change % (negative = inhibition) [15]: 16.2% (inactive) | Potency [16]: inactive | activation [17]: 0.106% (inactive) | activation [18]: -0.827% (inactive) | activation [19]: 1.84% (inactive) | max response [20]: -0.162% (inactive) | Potency [21]: inactive | max response [22]: -0.799% (inactive) | max response [23]: -1.15% (inactive) | Potency [24]: inactive | max response [25]: 0.164% (inactive) | outcome [26]: inactive

Fc1ccc(Oc2ccnc3cc(Cl)cc(Cl)c23)cc1
activation [1]: -3.06% (inactive) | activation [2]: -6.4% (inactive) | Potency [27]: inactive | max response [13]: 20.3% | Potency [14]: 39.8 µM (active) | Potency [16]: 21.7 µM (active) | activation [19]: 15% (inactive) | max response [20]: 3.62% (inactive) | Potency [21]: 34.4 µM (active) | max response [22]: -31.6% (inactive) | Potency [24]: inactive
